SMILES strings stand for the structures. Among all 360,000 compounds or so, about 1,400 (0.39%) were called active. What follows is part of a selection rich in actives, with near analogues and random picks from the rest. A number with no mark means an inactive call. No stated cut-off is given here; in the data, active means inhibition above about 21%; inactive means the rest.

As a reminder, the inhibition is the relative decrease from the control value, in per cent.

The target of this assay is Receptor-interacting serine/threonine-protein kinase 2 (Homo sapiens) (UniProt O43353). The assay can be described thus: NOD2-RIPK2 binding disruptors in cells, primary screen, fluorescence, CHO cells, BLA complementation (AID 624267).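 Further: 0% = vehicle only and 100% = reference blocker.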 The conditions noted are these: CHO BLA complementation NOD2-RIPK2, CCF4 ratio; at 4.98 µM; hits give high values.
Sequence of Receptor-interacting serine/threonine-protein kinase 2 (Homo sapiens) (O43353 whole entry, looked up): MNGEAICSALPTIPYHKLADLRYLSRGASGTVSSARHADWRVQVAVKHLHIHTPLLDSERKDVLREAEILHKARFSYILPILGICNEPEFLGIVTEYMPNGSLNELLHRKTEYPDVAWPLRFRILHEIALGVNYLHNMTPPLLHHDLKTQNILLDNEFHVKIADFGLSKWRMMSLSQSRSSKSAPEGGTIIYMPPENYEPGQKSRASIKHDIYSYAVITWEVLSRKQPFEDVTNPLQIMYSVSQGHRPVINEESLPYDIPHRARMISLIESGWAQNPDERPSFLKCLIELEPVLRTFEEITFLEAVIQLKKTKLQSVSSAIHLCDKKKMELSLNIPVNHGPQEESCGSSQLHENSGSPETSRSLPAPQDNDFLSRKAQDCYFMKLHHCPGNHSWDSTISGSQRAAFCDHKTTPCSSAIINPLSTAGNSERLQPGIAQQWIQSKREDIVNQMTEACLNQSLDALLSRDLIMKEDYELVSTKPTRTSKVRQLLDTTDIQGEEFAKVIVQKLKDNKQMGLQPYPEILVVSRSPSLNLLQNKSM
In the case of `Cc1ccsc1-c1cc(C(=O)O)c2c(ccc3ccccc32)n1`, the inhibition was 0.09%.

Turning to `OC(CN=c1sc2ccccc2n1CC(O)COc1ccccc1)COc1ccccc1` (configuration not stated), the inhibition is -11.1%.

For `Oc1ccc2ccc3cccc[n+]3c2c1`, the inhibition was 23.5% (active).

Take `Cc1ccc(NC(=O)CCCNC(=O)c2ccc(Cl)cc2)cc1S(=O)(=O)N1CCOCC1`: the inhibition is -6.45%.

With `Cc1cccc(NC(=O)c2nc(S(=O)(=O)Cc3ccccc3)ncc2Cl)c1`, the inhibition is 90.3% (active).

Take `CCOC(=O)c1c(NC(=O)C2CCN(S(=O)(=O)c3ccc(Cl)cc3)CC2)sc2c1CCCC2`: the inhibition was 4.57%.

`O=C(COc1nsnc1N1CCOCC1)Nc1ccccc1Cl`: the inhibition is -6.94%.

For the compound `N#CCCN(C(=O)COC(=O)c1ccc(S(=O)(=O)N2CCCCCC2)cc1)c1ccccc1`, the inhibition was -9.9%.

`O=C(Nc1ccccc1)c1nnsc1S(=O)(=O)c1ccc(Cl)cc1`: the inhibition is 56.9% (active).

Regarding `C=CCNC(=O)COC(=O)c1ccccc1C(=O)N(C)C1CCCCC1`, the inhibition is -6.21%.

Turning to `CN(C)CCCO/N=C(\c1ccccc1)c1ccncc1`, the inhibition is -6.88%.

Turning to `CCSc1nnc(SCC(=O)NNC(=O)c2ccccc2F)s1`, the inhibition was -9.88%.

Regarding `CC(=O)Nc1ccc(CNc2nc(NCCN(C)C)nc3cc(-c4ccccc4)sc23)cc1`, the inhibition was 11.1%.

With `O=C1C(C=NCC2CCCO2)=C(O)c2ccccc21` (configuration not stated), the inhibition is -5.23%.

In the case of `COc1ccc(C2CC(c3cccs3)=NN2c2nc(C)c(C(C)=O)s2)cc1OC` (configuration not stated), the inhibition is 6.76%.

For the compound `N#Cc1cc([N+](=O)[O-])ccc1NC(=O)COC(=O)c1cnccn1`, the inhibition was -8.54%.

Take `CC1CCN(C(=O)c2ccccc2NC(=O)Cc2ccccc2)CC1`: the inhibition is -1.45%.

For `CCc1ccccc1N(CC(=O)N1CCN(c2ccccc2F)CC1)S(C)(=O)=O`, the inhibition was -2.64%.

`CCOc1ccccc1C1CC(c2ccccc2)Nc2nc(N)nn21` (configuration not stated): the inhibition was -8.78%.

As to `CC(C)(C)NC(=O)COC(=O)c1cc(Br)ccc1Cl`, the inhibition is -6.13%.

`CCOc1ccc(NC(=O)C/C(C)=N/NC(=O)Cc2cccs2)cc1`: the inhibition is -21.5%.

On to `COCCCNC(=O)Cn1c(=O)n(Cc2ccccc2Cl)c(=O)c2cc(OC)c(OC)cc21`, for which the inhibition was -13.8%.

Consider `CC1CC(C)CN(S(=O)(=O)c2cccc(C(=O)N3C(=O)c4cccc(N)c4C3=O)c2)C1` (configuration not stated), for which the inhibition was 30.1% (active).

Turning to `O=S(=O)(c1ccc2c(c1)OCCO2)N1CCc2ccccc21`, the inhibition was -1.2%.

In the case of `COCCCn1c(SCc2cccc(OC)c2)nc2cc(OC)c(OC)cc2c1=N`, the inhibition was 12.2%.

Consider `O=C(COc1ccccc1Cl)Nc1ccc(C(=O)c2ccc(C(=O)O)cc2)cc1`, for which the inhibition was 2.32%.

For `COc1ccc(CCNC(=O)CCc2cn(C)c3ccccc23)c(OC)c1`, the inhibition was 3.29%.

Consider `Cc1ccnc(NS(=O)(=O)c2ccc(NC(=O)c3oc4ccccc4c3C)cc2)n1`, for which the inhibition was 7.08%.

For the compound `O=C1N(c2ccc(Cl)cc2)C(c2ccc(Cl)cc2)N2CCCN12` (configuration not stated), the inhibition was 8.61%.

In the case of `O=C(CCN1CCc2ccccc2C(O)(c2ccccc2)C1)c1ccc2c(c1)OCCO2` (configuration not stated), the inhibition is 26.2% (active).

Take `C=CCn1c(-c2ccccc2OCC)n[nH]c1=S`: the inhibition was 0.62%.

On to `CC(C)CC(CO)N1CCN(C(=O)c2ccc(Cl)cc2Cl)CCC1=O` (configuration not stated), for which the inhibition is -4.88%.

The values are drawn from PubChem BioAssay AID624267 (The Scripps Research Institute Molecular Screening Center, 2012).
